94 compounds from PubChem BioAssay AID2315 (National Center for Advancing Translational Sciences (NCATS), 2010) can be followed below.

The whole screen tested about 290,000 compounds, of which about 27,000 (9.3%) were called active. Only a selection was taken, and actives are over-represented in it overall. Unmarked numbers belong to inactive results. Cut-off read from the data, not from the text of the source: active = inhibition mostly above about 28% (no sharp cut-off); inactive = mostly below about 43%.

This assay is described as follows: A qHTS for Small Molecule Inhibitors of Shiga Toxin. Note: 0% is about no effect. The following applies: Vero cells, Shiga toxin protein synthesis inhibition reporter; at 38.7 µM, hits give high values. On the technique in general: qHTS replaces the single test concentration by a dilution series.
By inhibition is commonly meant the drop in the measured response relative to a control, in per cent. In the case of `COc1ccc(Nc2nnc(C)c3ccccc23)cc1`, the inhibition is 106% (active). The figure for `CCCOC(=O)C1=C(C)NC2=C(C(=O)C(C(=O)OC)C(C)C2)C1c1ccc(N(C)C)cc1` (centres undefined) is 16.2%; for `Cc1ccnc(NC(=O)c2ccc(Cl)c([N+](=O)[O-])c2)c1` it is 50.2% (active); for `CCc1cc(=O)oc2c(C)c(OCC(=O)NCCN3CCOCC3)ccc12` it is -2.76%. Next, `O=C(c1cn2ccccc2n1)N1CCc2c([nH]c3ccccc23)C1c1ccccn1` (centres undefined): 13.1%.

`O=S(=O)(c1ccc(-c2ccno2)s1)N1CCCCC1`: the inhibition was -11.5%. The figure for `O=C(Nc1ccnc(-c2ccncc2)n1)c1cccs1` is -8.52%; for `Cn1c(-c2ccc(F)cc2)cnc1SCC(=O)NNC(=O)Cc1ccccc1` it is 18.3%; for `CCOc1c(Cl)cc(/C=N/O)cc1OC` it is 59.8%.

With `Cc1ccc(C(C[N+](=O)[O-])c2c(C)cc3ccccn23)cc1` (centres undefined), the inhibition is 6.95%.

On to `CCOc1ccc(NC(=O)NNC(=O)c2ccc(Cl)cc2Cl)cc1`, for which the inhibition was 13.5%. For the compound `CCC(C)[C@H]1COCCS(=O)(=O)N1Cc1ccc(C)cc1` (some centres undefined), the inhibition was -2.97%.

`O=C(COC(=O)c1c2c(nc3ccccc13)CCCC2)c1ccc(Br)s1`: the inhibition is 91.1% (active). With `CC(=O)Nc1ccc(NC(=O)CC2CCCC2)cc1`, the inhibition is 48.2% (active).

With `C/C(CC(=O)Nc1cccc(F)c1)=N\NC(=O)C(=O)NC1CCCCC1`, the inhibition is -4.86%. Next, `Cc1nnc(SCC(=O)Nc2cccc(N)c2)n1-c1ccccc1`: 4.15%. For `CCCOc1cccc(C(=O)Nc2nnn(CCC)n2)c1`, the inhibition is 103% (active). Next, `O=S(=O)(N/N=C\c1cccn1-c1ccccc1)c1ccc2ccccc2c1`: -11.6%; `Cc1ccccc1N(C(=O)CNC(=O)c1cccs1)C(C(=O)NC1CCCC1)c1ccncc1` (centres undefined): 10.5%; `CCOC(=O)N1CCC(NC(=O)CCc2ccccc2)CC1`: -1.93%.

With `Cc1cccc(NS(=O)(=O)c2ccc(-c3cnc(C4CC4)o3)cc2)c1`, the inhibition was 14.4%. Turning to `COc1ccccc1N1CCN(C(=O)c2cc(=O)c3cc(C)cc(C)c3o2)CC1`, the inhibition is 3.39%. As to `O=C(COc1cccc(Cl)c1)NCc1ccccc1`, the inhibition was 15%.

Turning to `COc1ccccc1C(=O)N/C(=C/c1ccco1)C(=O)Nc1ccc(C(=O)O)cc1`, the inhibition is -2.72%. The figure for `CCCc1cc(=O)oc2c(C)c(OCC(=O)Nc3ccccn3)ccc12` is 97.8% (active); for `Cc1cccc(N2C(=O)SC(SC(=Nc3ccccc3)Nc3ccccc3)C2=O)c1` (centres undefined) it is 83.9% (active). The figure for `Nc1cc(N)nc(SCc2ccc(Cl)cc2)n1` is 17.1%. The figure for `COc1ccc(S(=O)(=O)N(CC(=O)NCc2ccco2)c2ccc(F)cc2)cc1` is 35.2%; for `COc1ccc(C(=O)CN(C(=O)c2ccc(Cl)cc2)N2C(=O)c3ccccc3C2=O)cc1` it is -9%. Regarding `N/C(=N\OC(=O)Cc1ccc([N+](=O)[O-])cc1)c1ccccn1`, the inhibition is 124% (active). The figure for `Cn1ncc(Br)c1C(=O)NC1CCCC1` is -7.94%; for `CCc1nnc(NC(=O)c2nc3nccc(C)n3n2)s1` it is 2.51%; for `CC(C)CNS(=O)(=O)c1ccc(OCC(=O)Nc2ccc3c(c2)OCO3)c(Cl)c1` it is -2.63%.

Consider `Cc1cc(Cl)ccc1C(=O)C1CCCN(C(=O)c2nonc2C)C1` (centres undefined), for which the inhibition was -11%. The figure for `CO/N=C(\N)c1ccc([N+](=O)[O-])cc1` is -2.22%; for `CCOC(=O)N1CCN(Cc2nc3cc(NC(C)=O)ccc3n2C)CC1` it is -4.25%; for `COc1cccc(CNS(=O)(=O)c2csc(C(N)=O)c2)c1` it is 9.09%. `O=C(OCc1ccc([N+](=O)[O-])cc1)c1ccccn1`: the inhibition was 1.67%. The figure for `CC(=O)NC(CC(=O)Nc1cccc(S(=O)(=O)N2CCCC2)c1)c1ccccc1` (centres undefined) is -34.1%; for `CCc1nonc1NC(=O)c1oc2ccc(Cl)cc2c1C` it is 1.67%; for `COc1ccc(Nc2ncc(F)c(N3CCOCC3)n2)cc1` it is 68.5% (active). Next, `CCCC(=O)Nc1c(O)c2ccccc2[nH]c1=O`: 25.5%; `CC(NC(=O)Nc1ccc2c(c1)OCO2)c1ccncc1` (centres undefined): 19.2%. Next, `CCNC(=S)NNC(=O)Cc1ccccc1`: -8.55%; `Cc1ccc(Nc2nc(N)nc(CSc3nnc(C)s3)n2)cc1`: 97.7% (active). For the compound `Cc1ccccc1NC(=O)C1CCN(C(=O)NC2CCCCC2)CC1`, the inhibition was -5.42%. Next, `CCOc1cccc(/C=C/c2ccc3ccccc3n2)c1OC(C)=O`: 50.8%. The figure for `CC(C)C(=O)Nc1ccc2c(c1)oc1ccccc12` is 105% (active). Next, `Cc1ccc(-n2ncc3c2CC(C)(C)CC3NC(=O)CCc2cnn(C)c2)cc1` (centres undefined): -4.16%. Consider `CCOc1ccc(C(=O)Nc2ccc(S(=O)(=O)Nc3cc(C)on3)cc2)cc1`, for which the inhibition was -6.4%. Next, `CC(C)C(=O)Nc1ccc2oc(=O)ccc2c1`: 31%. Next, `Cc1cccn2cc(-c3cccc(S(=O)(=O)N4CCCCC4)c3)nc12`: 15.3%; `CN1C(=O)C2(OCCCO2)c2cc(Cl)ccc21`: -14.7%; `O=C(O)c1ccc(S(=O)(=O)N2CCC(Cc3ccccc3)CC2)cc1`: -10.1%. Next, `COc1ccc([N+](=O)[O-])cc1N(CC(=O)Nc1ccccc1C(=O)N1CCOCC1)S(C)(=O)=O`: -1.77%; `COc1cccc(C(=O)Nc2ccc(N3CCCC3)cc2)c1`: 47.9% (active). Turning to `Cn1cncc1COC(=O)c1ccc(Cl)cc1`, the inhibition was 0.74%. In the case of `COc1ccc(C)cc1N(C(=O)Cn1nnc(-c2ccc(C)o2)n1)C(C(=O)NC1CCCC1)c1ccncc1` (centres undefined), the inhibition is -2.11%. On to `CS(=O)(=O)n1nc(-c2ccccc2)nc1NCc1ccco1`, for which the inhibition was 7.12%. As to `CCOc1ccc(S(=O)(=O)NCc2ccc3c(c2)OCO3)cc1C`, the inhibition is -11.3%. Next, `O=C(CSCc1c(F)cccc1Cl)NCC1CCCO1` (centres undefined): -5.03%; `CC(C)Nc1ccc(-n2nc3ccccc3[n+]2[O-])cc1`: 38.2% (active). Next, `CCC(O)CNc1nc(-n2nc(C)cc2C)nc2sc3c(c12)CC(C)(C)OC3` (centres undefined): -11.2%. The figure for `C=CCn1c(SCC(=O)NCCCO)nc2sc3c(c2c1=O)CCC3` is 8.99%. Consider `Cc1ccc(N2C(=O)C3C4C=CC(CC4)C3C2=O)cc1Cl` (centres undefined), for which the inhibition was 6.23%. Next, `O=C(C1CC(=O)N(c2ccc(F)cc2)C1)N1CCN(c2ccccc2)CC1` (centres undefined): -5.65%; `C=CCSc1nnc(NC(=O)c2ccc(NC(C)=O)cc2)s1`: 26.6%; `CCOC(=O)N1CCN(C(=O)c2ccc3c(=O)n(CCc4ccc(OC)c(OC)c4)c(=O)[nH]c3c2)CC1`: -3.86%. With `CCOC(=O)c1cc2c(nc1NC(=S)Nc1ccccc1)CC(C)(CC)OC2` (centres undefined), the inhibition is -8.83%. The figure for `COc1ccc(-c2n[nH]c(C)c2-c2ccccc2OC)c(O)c1` is 13.4%; for `COc1ccc2oc(=O)c(C(=O)N3CCCc4ccccc43)cc2c1` it is -5.55%; for `CCn1c(SCC(=O)Nc2nccs2)nnc1-c1ccncc1` it is -7.47%. Next, `Cc1ccc(C(=O)Nc2cccc3ncccc23)cc1[N+](=O)[O-]`: 11.7%; `CCCc1nnc(SCC(=O)Nc2ccc(C(=O)OCC)cc2)o1`: 32.8%. The figure for `CCOc1ccccc1/C=N/Nc1nc2ccccc2o1` is 49% (active); for `COc1ccc(NC(=S)N2CCc3cc(OC)c(OC)cc3C2)cc1` it is 11.3%; for `Cc1c(NC(=O)c2cccnc2)c(=O)n(-c2ccccc2)n1C` it is 12.2%. On to `COC(=O)c1c(-c2ccc(C)cc2)csc1N`, for which the inhibition is -0.659%. The figure for `CCOC(=O)c1[nH]c2ccc(OC)cc2c1NC(=O)CCN1CCN(Cc2ccccc2)CC1` is -3.91%. The figure for `COC(=O)c1cc(NS(=O)(=O)c2ccc3c(c2)c(=O)n(C)c(=O)n3C)cc(C(=O)OC)c1` is -1.69%; for `COc1ccc([N+](=O)[O-])cc1NC(=O)CCc1ccccc1` it is 17%. The figure for `CCNC(=O)CSc1nc(-c2ccccc2)cs1` is 74.3% (active). Regarding `COc1cccc(C(=O)Nc2nc3ccc(S(C)(=O)=O)cc3s2)c1`, the inhibition was 92.7% (active). Next, `COc1ccc(N(C)C(=O)C2CCN(S(=O)(=O)c3cccc4nsnc34)CC2)cc1`: 8.11%; `O=C(CSc1nnc(-c2ccco2)n1Cc1ccccc1)NC(=O)NCc1ccco1`: 10.4%; `Cc1ccc(N(CC(=O)NC2CCCCC2)C(=O)CCCC(=O)Nc2ccccn2)c(C)c1`: -5.94%.

Turning to `COc1ccc(C(=O)NC(C)CCc2ccccc2)c(OC)c1` (centres undefined), the inhibition was 22.2%. Next, `CC1CCC(NC(=O)CN(C)S(=O)(=O)c2ccc3c(c2)c(=O)n(C)c(=O)n3C)CC1` (centres undefined): -2.58%; `CCOc1ccc(N2C(=O)CC(N(CCc3ccc(OC)c(OC)c3)C(=S)Nc3ccccc3)C2=O)cc1` (centres undefined): 9.09%; `COc1ccc(CCNC(=O)NS(=O)(=O)c2ccc(C)cc2)cc1OC`: 4.27%.

Take `CCN1CCN(C(=O)C2CCCN(S(=O)(=O)c3ccc(OC)c(OC)c3)C2)CC1` (centres undefined): the inhibition is 11.9%. The figure for `Cc1cccc(N2CCN(C(=O)c3cccc(S(=O)(=O)N4CCc5ccccc5C4)c3)CC2C)c1` (centres undefined) is -8.81%; for `CSCC[C@H](NC(=O)N1CCn2c1nc1ccccc12)C(=O)NC1CCCCC1` it is 21.5%.

Regarding `O=C(CSc1ncccn1)NCCc1ccccc1`, the inhibition is 1.16%.
